# According to PubChem BioAssay (Tox21):
# Results filed as inconclusive are left out. Where a call stands in place of a potency, no number is given. A number with no mark means an inactive call. Calls of active or inactive are those of the source. Unless noted, calls come from the whole dose curve; as a rule, active = well fitted curve in the direction sought with a large enough effect in the repeat runs; inconclusive = weak or mixed curves; inactive = no such curve, though single readings can be large; an effect the other way counts as inactive or inconclusive.
# Legend:
# [1] = qHTS assay to identify small molecule antagonists of the thyroid receptor (TR) signaling pathway - cell viability counter screen (AID 743064); note: nearly all actives have a fitted effect of over 50% in size; note: potency is the fitted concentration of half-maximal effect
# How it was run: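 Fluorescence from CellTiter-Fluor, added after 23.5 h exposure at 37 °C, reported viability of GH3.TRE-Luc cells co-treated with compound and 1 nM T3. Measured in the same wells as the luciferase TR readout.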
# [2] = tested on: thyroid hormone receptor (rat, GH3 cells); assay: qHTS assay to identify small molecule agonists of the thyroid receptor (TR) signaling pathway (AID 743066; calls by dose curve)
# [3] = biological target: Estrogen receptor (Homo sapiens) (UniProt P03372); assay: qHTS assay to identify small molecule antagonists of the estrogen receptor alpha (ER-alpha) signaling pathway (AID 743069; active = well fitted curve in the direction sought with a large enough effect in the signal ratio in the repeat runs, not every such curve was filed as active; the % refers to the signal ratio)
# Estrogen receptor (Homo sapiens), sequence (P03372 whole entry, looked up): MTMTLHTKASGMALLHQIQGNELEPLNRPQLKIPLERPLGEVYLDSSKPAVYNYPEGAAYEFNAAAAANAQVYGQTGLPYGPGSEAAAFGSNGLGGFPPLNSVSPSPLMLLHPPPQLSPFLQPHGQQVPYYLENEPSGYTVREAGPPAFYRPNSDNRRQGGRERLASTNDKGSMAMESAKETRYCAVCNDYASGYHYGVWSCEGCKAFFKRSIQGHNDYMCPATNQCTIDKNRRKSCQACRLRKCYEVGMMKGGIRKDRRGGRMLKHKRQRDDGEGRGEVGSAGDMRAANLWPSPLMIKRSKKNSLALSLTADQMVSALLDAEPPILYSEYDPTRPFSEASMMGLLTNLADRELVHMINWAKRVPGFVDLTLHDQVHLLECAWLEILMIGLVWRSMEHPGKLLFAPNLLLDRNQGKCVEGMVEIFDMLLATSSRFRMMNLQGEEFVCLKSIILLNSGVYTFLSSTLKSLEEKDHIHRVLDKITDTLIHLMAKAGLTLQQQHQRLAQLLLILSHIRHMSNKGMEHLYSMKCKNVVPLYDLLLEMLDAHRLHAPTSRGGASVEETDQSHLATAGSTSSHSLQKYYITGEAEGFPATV
# How it was run: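 Screening used a UAS-driven beta-lactamase reporter integrated into HEK293 cells expressing ER-alpha, stimulated with 17beta-estradiol alongside test compounds over 18 hr at 37C; signal came from LiveBLAzer B/G FRET fluorescence.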
# [4] = qHTS assay to identify small molecule antagonists of the estrogen receptor alpha (ER-alpha) signaling pathway - cell viability counter screen (AID 743074; calls by dose curve; note: nearly all actives have a fitted effect of over 45% in size)
# [5] = biological target: Estrogen receptor (Homo sapiens) (UniProt P03372); assay: qHTS assay to identify small molecule agonists of the estrogen receptor alpha (ER-alpha) signaling pathway (AID 743075; calls by dose curve)
# [6] = biological target: Estrogen receptor (Homo sapiens) (UniProt P03372); assay: qHTS assay to identify small molecule agonists of the estrogen receptor alpha (ER-alpha) signaling pathway using the BG1 cell line (AID 743079); details: BG1Luc4E2 cells, ERE-luciferase agonist, 22 h; at 70.3 µM (top of the series); note: nearly all actives have a fitted effect of over 20% in size
# [7] = qHTS assay to identify small molecule antagonists of the estrogen receptor alpha (ER-alpha) signaling pathway using the BG1 cell line (AID 743080; calls by dose curve;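 note: BG1 cells stimulated with 17beta-estradiol alongside compound; nearly all actives have a fitted effect of over 25% in size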)
# How it was run: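 BG1-Luc-4E2 cells (endogenous full-length ER-alpha, 4xERE luciferase) hormone-starved 5 days in charcoal-stripped FBS, plated 4,000/well for 24 h, then compound plus 17beta-estradiol for 21.5 h at 37 C; ONE-Glo luminescence read.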
# [8] = qHTS assay to identify small molecule antagonists of the estrogen receptor alpha (ER-alpha) signaling pathway using the BG1 cell line - cell viability counter screen (AID 743081);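 note: compound given together with 17beta-estradiol as the ER stimulus; nearly all actives have a fitted effect of over 45% in size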
# Aromatase (Homo sapiens) = Aromatase (Homo sapiens) (UniProt P11511); assay: qHTS assay to identify aromatase inhibitors (AID 743083); note: nearly all actives have a fitted effect of over 55% in size
# Aromatase (Homo sapiens), sequence (P11511 whole entry, looked up): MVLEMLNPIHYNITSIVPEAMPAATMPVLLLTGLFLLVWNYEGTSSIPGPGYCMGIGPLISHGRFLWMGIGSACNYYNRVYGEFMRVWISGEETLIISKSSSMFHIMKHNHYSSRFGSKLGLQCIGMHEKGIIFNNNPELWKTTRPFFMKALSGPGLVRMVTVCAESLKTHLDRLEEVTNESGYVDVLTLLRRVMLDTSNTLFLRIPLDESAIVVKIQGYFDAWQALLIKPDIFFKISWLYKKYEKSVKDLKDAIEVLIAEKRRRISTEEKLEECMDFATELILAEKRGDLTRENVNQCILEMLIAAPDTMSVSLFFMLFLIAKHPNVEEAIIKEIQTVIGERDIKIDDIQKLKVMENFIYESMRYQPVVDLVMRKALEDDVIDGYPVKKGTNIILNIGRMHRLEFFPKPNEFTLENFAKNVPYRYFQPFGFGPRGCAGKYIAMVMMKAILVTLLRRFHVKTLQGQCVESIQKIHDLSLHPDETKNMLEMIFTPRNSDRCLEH
# [9] = qHTS assay to identify aromatase inhibitors - cell viability counter screen (AID 743084);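 note: cells stimulated with testosterone during compound exposure; nearly all actives have a fitted effect of over 55% in size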
# [10] = biological target: Aryl hydrocarbon receptor (Homo sapiens) (UniProt P35869); assay: qHTS assay to identify small molecule that activate the aryl hydrocarbon receptor (AhR) signaling pathway (AID 743085);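 note: HG2L7.5c1 human HepG2 liver cells with stably integrated DRE-driven firefly reporter; nearly all actives have a fitted effect of over 15% in size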
# Aryl hydrocarbon receptor (Homo sapiens), sequence (P35869 whole entry, looked up): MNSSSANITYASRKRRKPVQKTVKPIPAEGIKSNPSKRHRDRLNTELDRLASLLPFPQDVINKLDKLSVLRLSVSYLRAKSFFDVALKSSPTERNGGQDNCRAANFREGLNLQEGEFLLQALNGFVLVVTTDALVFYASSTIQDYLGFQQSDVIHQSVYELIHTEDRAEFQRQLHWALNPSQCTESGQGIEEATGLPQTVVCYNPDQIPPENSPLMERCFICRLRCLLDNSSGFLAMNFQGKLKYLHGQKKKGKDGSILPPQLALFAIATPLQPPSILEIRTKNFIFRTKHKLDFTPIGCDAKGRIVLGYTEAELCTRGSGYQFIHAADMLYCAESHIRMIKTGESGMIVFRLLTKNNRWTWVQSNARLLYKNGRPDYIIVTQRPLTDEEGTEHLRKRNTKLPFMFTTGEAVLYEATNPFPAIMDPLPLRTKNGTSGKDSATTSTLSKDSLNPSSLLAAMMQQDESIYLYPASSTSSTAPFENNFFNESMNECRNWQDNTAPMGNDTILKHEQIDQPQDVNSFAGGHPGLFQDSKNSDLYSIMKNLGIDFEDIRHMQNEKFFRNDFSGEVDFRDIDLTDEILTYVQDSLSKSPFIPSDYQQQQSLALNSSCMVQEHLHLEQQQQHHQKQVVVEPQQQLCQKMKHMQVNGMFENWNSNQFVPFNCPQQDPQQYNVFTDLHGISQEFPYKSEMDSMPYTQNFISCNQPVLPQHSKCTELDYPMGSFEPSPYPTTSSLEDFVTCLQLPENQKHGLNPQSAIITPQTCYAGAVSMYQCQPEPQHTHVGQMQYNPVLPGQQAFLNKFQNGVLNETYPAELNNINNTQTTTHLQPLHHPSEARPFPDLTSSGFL
# How it was run: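 Cell line HG2L7.5c1 (human hepatoma, 20× DRE-luc). Plated, 5 h 37C, compound/DMSO added, 24 h 37C. CellTiter-Fluor 30 min 37C → fluorescence; then ONE-Glo 30 min RT → luminescence.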
# [11] = qHTS assay to identify small molecule that activate the aryl hydrocarbon receptor (AhR) signaling pathway - cell viability counter screen (AID 743086);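 note: HepG2 liver cells carrying the AhR DRE luciferase reporter; nearly all actives have a fitted effect of over 45% in size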
# How it was run: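 HepG2-AhR-luc (HG2L7.5c1) cells, 4000/well, were preincubated 5 h at 37C, exposed to compound in qHTS format for 24 hr at 37C, then given CellTiter-Fluor for 30 min; viability was read as fluorescence in the reporter wells.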
# [12] = biological target: Peroxisome proliferator-activated receptor gamma (Homo sapiens) (UniProt P37231); assay: qHTS assay to identify small molecule agonists of the peroxisome proliferator-activated receptor gamma (PPARg) signaling pathway (AID 743094; active = well fitted activation curve with a large enough effect in the signal ratio in the repeat runs, not every such curve was filed as active; the % refers to the signal ratio)
# Peroxisome proliferator-activated receptor gamma (Homo sapiens), sequence (P37231 whole entry, looked up): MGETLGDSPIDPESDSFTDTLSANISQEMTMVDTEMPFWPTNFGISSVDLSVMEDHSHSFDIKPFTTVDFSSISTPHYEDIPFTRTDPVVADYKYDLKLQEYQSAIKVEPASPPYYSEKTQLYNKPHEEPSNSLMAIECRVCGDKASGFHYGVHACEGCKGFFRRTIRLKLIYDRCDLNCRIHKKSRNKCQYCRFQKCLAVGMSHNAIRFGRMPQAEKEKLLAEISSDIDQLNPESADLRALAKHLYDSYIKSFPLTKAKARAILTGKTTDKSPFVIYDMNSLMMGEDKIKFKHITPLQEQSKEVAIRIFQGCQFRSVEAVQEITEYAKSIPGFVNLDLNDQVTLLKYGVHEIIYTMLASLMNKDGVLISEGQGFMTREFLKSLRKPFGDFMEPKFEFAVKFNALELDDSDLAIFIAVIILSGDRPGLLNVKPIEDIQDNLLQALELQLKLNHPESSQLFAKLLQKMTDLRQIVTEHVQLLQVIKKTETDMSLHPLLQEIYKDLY
# How it was run: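 Cells from the PPARg UAS-bla HEK293H line are plated and incubated 5 h at 37C. Compounds in DMSO are pinned in and left 17 h at 37C. LiveBLAzer B/G substrate is then added for 1 h at room temperature before fluorescence is measured.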
# [13] = biological target: Peroxisome proliferator-activated receptor gamma (Homo sapiens) (UniProt P37231); assay: qHTS assay to identify small molecule antagonists of the peroxisome proliferator-activated receptor gamma (PPARg) signaling pathway (AID 743191; calls by dose curve; note: nearly all actives have a fitted effect of over 30% in size)
# How it was run: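 GeneBLAzer PPARg UAS-bla HEK293H cells carrying a UAS-driven beta-lactamase reporter were plated at 3000 cells/well, preincubated 5 h at 37C, then given compound for 17 h at 37C; LiveBLAzer B/G FRET substrate was read after 1 h at room temperature.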
# [14] = qHTS assay to identify small molecule antagonists of the peroxisome proliferator-activated receptor gamma (PPARg) signaling pathway - cell viability counter screen (AID 743194); details: Potency: co-treated with 50 nM rosiglitazone; note: nearly all actives have a fitted effect of over 55% in size
# How it was run: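 PPARg-UAS-bla HEK293H cells were plated, rested 5 h at 37 C, then treated with compounds plus rosiglitazone (50 nM final) for 17 h at 37 C; viability was then read by CellTiter-Glo luminescence after 30 min at room temperature.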
# [15] = qHTS assay for small molecule agonists of the antioxidant response element (ARE) signaling pathway (AID 743202; active = well fitted activation curve with a large enough effect in the signal ratio in the repeat runs, not every such curve was filed as active; the % refers to the signal ratio)
# How it was run: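 Steps: seed ARE-bla HepG2 cells (2,000/well); incubate 5 h at 37 C; add compounds by pin tool; incubate 16 h at 37 C; add FRET substrate; read fluorescence after 2 h at RT.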
# [16] = qHTS assay for small molecule agonists of the antioxidant response element (ARE) signaling pathway - cell viability counter screen (AID 743203; calls by dose curve; note: nearly all actives have a fitted effect of over 55% in size)
# How it was run: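 Cytotoxicity was tested in parallel with the ARE reporter screen. ARE-bla HepG2 cells were exposed to compounds for 16 hrs, and viability was taken from CellTiter-Glo luminescence.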
# [17] = qHTS assay for small molecule activators of the heat shock response signaling pathway - cell viability counter screen (AID 743209); note: nearly all actives have a fitted effect of over 50% in size
# How it was run: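 Cytotoxicity counter screen run in parallel with the HSE beta-lactamase reporter, using the same wells. HeLa HSE-bla cells received compound for 5 h at 37 C; ATP-based CellTiter-Glo luminescence was measured after 30 min at room temperature.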
# [18] = qHTS assay to identify small molecule antagonists of the thyroid receptor (TR) signaling pathway (AID 743065); note: nearly all actives have a fitted effect of over 55% in size
# How it was run: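 GH3.TRE-Luc rat pituitary cells carrying two TR response elements driving luciferase were plated for 4 h, given compound plus 1 nM T3 (final), and incubated 23.5 h at 37 C. ONE-Glo luminescence measured reporter inhibition; CellTiter-Fluor fluorescence tracked cytotoxicity.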
# [19] = qHTS assay for small molecule activators of the heat shock response signaling pathway (AID 743210; active = well fitted activation curve with a large enough effect in the signal ratio in the repeat runs, with a control signal flat, not every such curve was filed as active; the % refers to the signal ratio;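 note: HeLa cells with beta-lactamase reporter driven by heat shock elements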)
# How it was run: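 Activation of heat shock element-controlled beta-lactamase expression is measured in HeLa cells by LiveBLAzer FRET fluorescence, with compound exposure lasting 5 h at 37 C and substrate loading 2.5 h at room temperature.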
SMILES,Potency [1],Potency [2],Potency [3],outcome [4],Potency [5],activation [6],Potency [7],Potency [8],Potency (Aromatase (Homo sapiens)),Potency [9],Potency [10],outcome [11],outcome [12],Potency [13],Potency [14],Potency [15],Potency [16],Potency [17],Potency [18],outcome [19]
O=C1CN=C(c2ccccc2)c2cc([N+](=O)[O-])ccc2N1,inactive,inactive,inactive,inactive,inactive,-1.51%,inactive,inactive,inactive,inactive,inactive,inactive,inactive,inactive,inactive,inactive,inactive,inactive,,
CCC1(c2ccccc2)C(=O)N=C(O)NC1=O (configuration not stated),inactive,,,inactive,inactive,-3.61%,inactive,inactive,inactive,inactive,inactive,inactive,inactive,inactive,inactive,inactive,inactive,inactive,inactive,inactive
O=CNC(N1CCN(C(NC=O)C(Cl)(Cl)Cl)CC1)C(Cl)(Cl)Cl (configuration not stated),inactive,inactive,,,inactive,-11.3%,,inactive,inactive,inactive,inactive,inactive,inactive,inactive,inactive,inactive,inactive,,inactive,
CC(CCc1ccccc1)NC(C)C(O)c1ccc(O)cc1 (configuration not stated),16.8 µM (active),inactive,inactive,inactive,inactive,-7.77%,inactive,inactive,inactive,inactive,inactive,inactive,inactive,,inactive,,inactive,inactive,,
CNCC(=O)c1ccc(O)c(O)c1,inactive,inactive,,,inactive,-0.0937%,inactive,,inactive,inactive,inactive,inactive,inactive,inactive,inactive,,inactive,inactive,inactive,
Clc1cccc(N2CCNCC2)c1,inactive,inactive,inactive,inactive,inactive,10.2%,inactive,inactive,inactive,inactive,inactive,inactive,inactive,inactive,inactive,inactive,,inactive,,inactive
CCCCP(CCCC)CCCC,inactive,inactive,inactive,inactive,inactive,0.877%,inactive,inactive,inactive,inactive,inactive,inactive,,,inactive,inactive,inactive,inactive,,inactive
